High-throughput results (PubChem BioAssay)
Hits are enriched below; roughly 5.5% of the tested compounds scored in any of these assays.
Six1-Eya2 inh = qHTS Assay for Inhibitors of the Six1/Eya2 Interaction. Homeobox protein SIX1 (Homo sapiens) + Protein phosphatase EYA2 (Homo sapiens), …. AlphaScreen GST-Six1/His-Eya2 binding, biochemical; hits give low values. activity change, % (no concentration beside the values). 360,000 tested, 0.56% active; in the data active = activity change below about -65%; inconclusive = mostly about -30% to -63%
Target sequence (O00167 whole entry, looked up): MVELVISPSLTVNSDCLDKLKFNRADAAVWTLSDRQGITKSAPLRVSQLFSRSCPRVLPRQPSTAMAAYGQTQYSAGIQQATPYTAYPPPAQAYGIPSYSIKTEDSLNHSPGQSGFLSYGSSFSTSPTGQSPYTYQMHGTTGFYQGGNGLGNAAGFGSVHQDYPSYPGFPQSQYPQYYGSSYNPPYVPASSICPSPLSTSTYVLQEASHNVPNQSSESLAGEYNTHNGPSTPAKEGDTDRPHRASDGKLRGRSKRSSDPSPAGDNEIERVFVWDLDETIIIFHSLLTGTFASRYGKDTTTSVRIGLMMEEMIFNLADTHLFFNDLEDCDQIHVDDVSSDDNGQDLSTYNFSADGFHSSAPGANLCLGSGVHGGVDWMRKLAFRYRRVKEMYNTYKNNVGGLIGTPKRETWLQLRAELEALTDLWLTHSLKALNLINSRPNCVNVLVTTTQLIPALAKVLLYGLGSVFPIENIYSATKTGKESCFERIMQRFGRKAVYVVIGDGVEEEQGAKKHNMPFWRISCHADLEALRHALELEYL
Target sequence (Q15475 whole entry, looked up): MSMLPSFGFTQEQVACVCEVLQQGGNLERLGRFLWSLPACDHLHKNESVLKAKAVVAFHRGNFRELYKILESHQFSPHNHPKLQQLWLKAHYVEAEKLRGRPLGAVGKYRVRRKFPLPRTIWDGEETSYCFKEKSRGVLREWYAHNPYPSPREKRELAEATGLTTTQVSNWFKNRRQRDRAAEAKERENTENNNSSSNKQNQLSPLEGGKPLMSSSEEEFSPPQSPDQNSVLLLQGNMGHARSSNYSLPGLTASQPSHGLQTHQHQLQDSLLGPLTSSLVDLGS
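Six1/Eya2 binding was read as AlphaScreen signal after compounds were pinned into GST-Six1 plus His-tagged Eya2 (5X stock 250/500 nM) in pH 8.0 Tris/NaCl/TCEP buffer, beads added, then incubated 1 h, 37 C, dark.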
CtBP-E1A inh = qHTS Assay for Inhibitors of the CtBP/E1A Interaction; activity change, % (concentration not given with the values); AlphaScreen GST-E1A/His-CtBP binding, 1536-well; hits give low values; 340,000 tested, 0.49% active; CtBP / adenovirus E1A interaction (AlphaScreen); in the data active = activity change below about -65%; inconclusive = mostly about -30% to -63%
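AlphaScreen with 125 nM GST-E1A and 125 nM His-CtBP (5X stocks) in Tris pH 8.0, 300 mM NaCl, BSA, Tween 20, TCEP. Compounds preincubated 2 h at 37 deg C, then glutathione donor/nickel acceptor beads added for 1 h at 37 deg C in dark.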
VP16 counter = VP16 counterscreen qHTS for inhibitors of ROR gamma transcriptional activity. Drosophila S2 Gal4-VP16 UAS-luciferase, luminescence, 20 h. Potency, µM (highest dose often 53.6 µM), usual class: inhibitors. 310,000 tested, 3.5% active. AID 2546, 2010;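 note: Gal4-VP16 expression switched on by copper sulfate through the metallothionein promoter; nearly all actives have a fitted effect of over 50% in size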
MBNL1 CUG block = qHTS Assay for Inhibitors of MBNL1-poly(CUG) RNA binding; Muscleblind-like protein 1 (Homo sapiens), Q9NR56; TR-FRET MBNL1-His/biotin-(CUG)12 binding, 665/545 ratio; Potency, µM (doses to about 57.5 µM), actives largely listed as inhibitors; 280,000 tested, 0.036% active; AID 2675, 2010; active = well fitted inhibition curve with a large enough effect in the signal ratio, with a control signal flat, not every such curve was filed as active; inconclusive = small, poorly fitted or top-dose-only effect, or effect the other way, or a change in a side signal; inactive = no such curve, though single readings can be large or run the other way; the % refers to the signal ratio
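MBNL1-His + Biotin-(CUG)12, cpd titration 92 nM–58 uM; Tb anti-His Ab 0.055 ng/ul, SA-XL665 5 nM (final); 60 min RT; ratiometric 665/545 nm, Ex 340 nm; normalized to buffer and full-complex controls.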
RORg inh = qHTS for inhibitors of ROR gamma transcriptional activity. Drosophila S2 Gal4-RORgamma UAS-luciferase reporter, 20 h. 310,000 tested, 5.4% active. Potency, µM (titrated, usually from 53.6 µM), hits mostly inhibitors. Nuclear receptor ROR-gamma (Mus musculus), P51450; note: nearly all actives have a fitted effect of over 60% in size
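In this cell-based reporter format, copper sulfate (700 uM final) drives Gal4–ROR gamma fusion expression from a metallothionein promoter in Drosophila Schneider cells; compounds preincubated 1 hr, reporter read after 20 hr at ambient temperature.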
CBFb RUNX1 block = qHTS Assay for Compounds Blocking the Interaction Between CBF-beta and RUNX1 for the Treatment of Acute Myeloid Leukemia; Potency, µM (series often up to 59.8 µM), usual class: inhibitors; AID 1477, 2009; AlphaScreen CBFb-His/RUNX1-biotin binding, biochemical; 230,000 tested, under 10 active
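Room-temperature protein-protein interaction test with 30 nM each of His-tagged CBF-beta and biotinylated RUNX1, 15 min with compound, then 90 min with nickel plus streptavidin beads. Signal read in AlphaScreen mode.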
A number is an active result; [ ] = dose if it differs, or a comment. Unless noted, calls come from the whole dose curve; as a rule, active = well fitted curve in the direction sought with a large enough effect; inconclusive = small, poorly fitted or top-dose-only effect, or another doubt; inactive = no such curve, though single readings can be large; an effect the other way counts as inactive or inconclusive.

`CN1CCCC1CCNc1ccc2c(=O)c3ccccc3oc2c1` (stereo unspecified) gave Six1-Eya2 inh inactive, VP16 counter inconclusive, MBNL1 CUG block inactive and RORg inh inconclusive.
Screening O=C(NC(=S)NCc1cccnc1)c1ccccc1[N+](=O)[O-] returned Six1-Eya2 inh inactive, CtBP-E1A inh inactive, VP16 counter inactive, MBNL1 CUG block inconclusive, RORg inh inactive and CBFb RUNX1 block inactive.
Cc1ccccc1NC(=S)N(Cc1ccccc1)Cc1cccs1 was read as Six1-Eya2 inh inactive, CtBP-E1A inh inactive, VP16 counter inactive, MBNL1 CUG block inactive, RORg inh 10µM and CBFb RUNX1 block inactive.
For COc1cc2cc(C(=O)N3CCOCC3)cc(-c3ccc(C)cc3)c2cc1OC the results were Six1-Eya2 inh inactive, CtBP-E1A inh inactive, VP16 counter 8.9µM, MBNL1 CUG block inactive and RORg inh inconclusive.
For CN1CCN(C(=S)c2cn(Cc3ccccc3F)c3ccccc23)CC1 the results were Six1-Eya2 inh inactive, CtBP-E1A inh inactive, VP16 counter inactive, MBNL1 CUG block inactive, RORg inh 11µM and CBFb RUNX1 block inactive.
For CCN(C(=O)CN1C(=O)/C(=C/c2ccccc2F)SC1=S)C1CCS(=O)(=O)C1 (stereo unspecified) the results were Six1-Eya2 inh inactive, VP16 counter inactive, MBNL1 CUG block inactive and RORg inh 10µM.
For Cc1ccc(C)c(C(=O)COc2ccc(C)nc2[N+](=O)[O-])c1 the results were Six1-Eya2 inh inactive, CtBP-E1A inh inactive, VP16 counter inconclusive, MBNL1 CUG block inactive, RORg inh inconclusive and CBFb RUNX1 block inactive.
For O=C(NNS(=O)(=O)c1ccc(F)cc1)c1ccccc1 the results were Six1-Eya2 inh inactive, CtBP-E1A inh inactive, VP16 counter inactive, MBNL1 CUG block inactive and RORg inh inactive.
CCOC(=O)C1=CCN(S(=O)(=O)c2ccccc2C)C1c1cccc(C)c1 (stereo unspecified) was read as Six1-Eya2 inh inactive and CtBP-E1A inh inactive.
`COCCN(CCOC)C(=O)COC(=O)c1cc([N+](=O)[O-])ccc1Cl` gave Six1-Eya2 inh inactive, CtBP-E1A inh inactive, VP16 counter inactive, MBNL1 CUG block inconclusive, RORg inh inactive and CBFb RUNX1 block inactive.
For NC(=O)COc1ccc(C(=O)/C=C2/C(=O)Nc3ccccc32)cc1 the results were Six1-Eya2 inh inactive, CtBP-E1A inh inactive, VP16 counter inconclusive, MBNL1 CUG block inactive and RORg inh 7.9µM.
Screening CCCn1c(-c2ccc(F)cc2)nc2c(N3CCN(CCC(=O)OCC)CC3)nc(C)nc21 returned VP16 counter inactive, RORg inh inactive and CBFb RUNX1 block inactive.
Screening C/C(=N\NC(=O)C(N)=O)c1ccc(OC(F)F)cc1 returned Six1-Eya2 inh inactive, CtBP-E1A inh inactive, VP16 counter inactive, MBNL1 CUG block inactive, RORg inh inactive and CBFb RUNX1 block inactive.
Screening Clc1nssc1=Nc1ccc(Br)cc1 returned Six1-Eya2 inh inactive, CtBP-E1A inh inactive, VP16 counter inconclusive, MBNL1 CUG block inactive, RORg inh inconclusive and CBFb RUNX1 block inactive.
Screening CCOc1ccc(/C=N/Nc2cc(N3CCOCC3)ncn2)c(O)c1 returned Six1-Eya2 inh -71 and CtBP-E1A inh inconclusive.
For CCN(CC)C(=O)Cn1cnc2sc(C(=O)N3CCN(c4ccc(OC)cc4)CC3)c(C)c2c1=O the results were Six1-Eya2 inh inactive, CtBP-E1A inh inactive, VP16 counter inactive, MBNL1 CUG block inactive, RORg inh inactive and CBFb RUNX1 block inactive.
Screening COc1ccc(N2CCN(Cc3nc4ccccc4n3C)CC2)cc1 returned Six1-Eya2 inh inactive, CtBP-E1A inh inactive, VP16 counter inactive, MBNL1 CUG block inactive, RORg inh 12.6µM and CBFb RUNX1 block inactive.
CC1O[C@@H](O[C@@H]2C(O)C[C@H](O[C@@H]3C(O)C[C@@H](OC4CC[C@@]5(C)C6CC(O)[C@@]7(C)C(C8=CC(=O)OC8)CC[C@@]7(O)C6CC[C@@H]5C4)OC3C)OC2C)CC(O)[C@H]1O (stereo partly specified) was read as VP16 counter inactive, RORg inh 8.9µM and CBFb RUNX1 block inactive.
`COc1ccc(NC2=NCCCCC2)cc1` gave Six1-Eya2 inh inactive, CtBP-E1A inh inactive, VP16 counter inactive, MBNL1 CUG block inactive and RORg inh inactive.
Screening CC1CCCCC1NC(=S)NC(=O)c1sc2ccccc2c1Cl (stereo unspecified) returned Six1-Eya2 inh inactive, CtBP-E1A inh inactive, VP16 counter inactive, MBNL1 CUG block inactive, RORg inh inactive and CBFb RUNX1 block inactive.
For COc1ccc(C(=O)Nc2cccc3cccnc23)cc1OC the results were Six1-Eya2 inh inactive, CtBP-E1A inh inactive, VP16 counter inactive, MBNL1 CUG block inconclusive, RORg inh inactive and CBFb RUNX1 block inactive.
COc1cc(/C=N/Nc2cccc3cccnc23)cc(OC)c1O was read as Six1-Eya2 inh inactive, VP16 counter inconclusive, MBNL1 CUG block inactive, RORg inh 10µM and CBFb RUNX1 block inactive.
Screening C/C=C\C1=CCCC1Nc1ncnc2ccc(-c3c(C)noc3C)cc12 (stereo unspecified) returned VP16 counter inconclusive, RORg inh 11µM and CBFb RUNX1 block inactive.
`COC(=O)[C@H](COC(C)(C)C)NC(=O)O[C@H]1C(=O)c2cc(OC)ccc2O[C@@H]1c1ccc(OC)c(Br)c1` gave VP16 counter inactive, RORg inh inactive and CBFb RUNX1 block inactive.
Screening COC(=O)c1sccc1NC(=O)CC1C(=O)NCCN1C(=O)Nc1ccc(C(F)(F)F)cc1 (stereo unspecified) returned Six1-Eya2 inh inactive, VP16 counter inactive, MBNL1 CUG block inactive, RORg inh inactive and CBFb RUNX1 block inactive.
S=c1[nH]nc(-c2ccco2)n1/N=C/c1ccc(Cl)cc1 was read as Six1-Eya2 inh inactive, CtBP-E1A inh inactive, VP16 counter 3.98µM, MBNL1 CUG block inactive, RORg inh 4.47µM and CBFb RUNX1 block inconclusive.
Screening Cc1ccc(NC(=S)NC(=O)c2cncc(Br)c2)c(C)c1 returned Six1-Eya2 inh inactive.
COC(=O)c1ccc(C(/C=C/[C@@H](C)C(=O)NCc2cc(C)n(C)n2)NC(=O)OCc2ccccc2)cc1 (stereo partly specified) was read as VP16 counter inactive, RORg inh inactive and CBFb RUNX1 block inactive.
CCCc1nc2ccc(C(=O)OC)cn2c1Cc1cccc(F)c1 was read as Six1-Eya2 inh inactive and CtBP-E1A inh inactive.
S=c1[nH]c(-c2ccc(Br)cc2)cn1CCc1ccccc1 was read as Six1-Eya2 inh inactive, CtBP-E1A inh inactive, VP16 counter inactive[10 µM], MBNL1 CUG block inactive, RORg inh 6.3µM and CBFb RUNX1 block inactive.
COc1ccc(C(=O)Nc2nnc(C3=COCCO3)o2)cc1 was read as Six1-Eya2 inh inactive, CtBP-E1A inh inconclusive, VP16 counter 2µM, MBNL1 CUG block inactive and RORg inh 2.24µM.
